# Screening results as filed in PubChem.
# PTK2B oligo ant: Pyk2 (human) oligomerization antagonism; Q14289; actives 0.83% (n = 99,000); z-score (the deposit names both 25 µM and 10 µM); Q293 cells, Pyk2 FERM NanoBiT luminescence; hits give low values; AID 1347419;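 active = Z-score of -3 or lower, scaled per plate to the spread of control and sample wells; inactive = z-score above -3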;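 note: negative z-score means lost luminescence so less FERM oligomerization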
# PLK1 kinase inh: inhibitors of human PLK1 kinase | P53350 | recombinant PLK1 kinase, TR-FRET peptide phosphorylation | inhibition, % at 10 µM | actives 0.53% (n = 97,000) | AID 619;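 active = inhibition of 50% or more in the single-concentration screen; inactive = inhibition below 50%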;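 note: 0% = DMSO max control and 100% = H-89 dihydrochloride min control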
# Target sequence (P53350 whole entry, looked up): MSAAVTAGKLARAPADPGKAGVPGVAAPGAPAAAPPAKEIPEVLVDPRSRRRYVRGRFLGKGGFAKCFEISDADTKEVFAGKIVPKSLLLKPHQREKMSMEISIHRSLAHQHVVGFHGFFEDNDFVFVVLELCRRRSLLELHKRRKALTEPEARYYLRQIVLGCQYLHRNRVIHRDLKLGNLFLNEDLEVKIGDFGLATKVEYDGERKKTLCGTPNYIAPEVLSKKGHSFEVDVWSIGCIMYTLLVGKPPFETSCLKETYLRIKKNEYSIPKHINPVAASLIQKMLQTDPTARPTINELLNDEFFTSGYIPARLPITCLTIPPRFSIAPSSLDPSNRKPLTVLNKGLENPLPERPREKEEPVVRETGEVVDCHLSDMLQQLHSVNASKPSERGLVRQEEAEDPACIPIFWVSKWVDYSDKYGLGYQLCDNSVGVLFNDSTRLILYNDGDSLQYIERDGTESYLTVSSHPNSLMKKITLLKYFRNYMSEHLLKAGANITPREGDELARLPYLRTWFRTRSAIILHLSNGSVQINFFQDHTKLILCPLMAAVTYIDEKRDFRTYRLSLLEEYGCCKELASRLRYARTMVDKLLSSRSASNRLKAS
# PLK1 PBD inh: inhibitors of human Plk1 polo box domain binding. P53350. Plk1 PBD phosphopeptide binding, fluorescence polarization. inhibition, %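 (tested at about 20 µM)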. actives 0.13% (n = 97,000). AID 693; in the data active = inhibition above about 34%, passing the limit was not always enough
# sEH activator: increases human soluble epoxide hydrolase activity | activation, % at 2 µM | P34913 | purified human sEH enzymatic activity, activator screen | actives 0.04% (n = 91,000) | AID 717; in the data active = activation above about 37%
# sEH inh: soluble epoxide hydrolase (human) inhibition; inhibition, % at 2 µM; recombinant human sEH enzymatic activity assay; P34913; actives 0.34% (n = 91,000); in the data active = inhibition above about 80%
# An asterisk follows results filed as active; nt = no result given. Rows were chosen to be rich in hits. Some 1.6% of all compounds tested hit in one or more screens of this group.
SMILES,PTK2B oligo ant,PLK1 kinase inh,PLK1 PBD inh,sEH activator,sEH inh
c1ccc(-c2nnc(-c3ccccc3)c(-c3c[nH]c4ccccc34)n2)cc1,-0.91,-7,-21,3,1
CC(C)(C)NC(=O)C1CCCN(S(=O)(=O)c2cccc3cccnc23)C1 (stereo unspecified),nt,62*,-38,nt,nt
CCCCC(CC)CNC(=O)C1CCCN(S(=O)(=O)c2cnc[nH]2)C1 (stereo unspecified),nt,6,-7,-83,83*
CCC1Oc2ccc(C)cc2N(CC(=O)NCC2COc3ccccc3O2)C1=O (stereo unspecified),nt,-10,-9,-10,11
O=C(CN1CCC(n2nnc3cc(F)ccc32)CC1)NC1CC1,-0.32,nt,nt,nt,nt
Cc1ccc(OCCNS(=O)(=O)c2cccs2)cc1,1.2,-2,-9,5,-6
CCc1cccc(NC(=O)CS(=O)Cc2nc(-c3ccc(C)cc3)oc2C)c1 (stereo unspecified),nt,-4,1,nt,nt
CCOc1ccc(S(=O)(=O)Nc2ccc(F)cc2)c(C)c1C,-2.4,-3,-8,-14,16
Fc1ccc(Sc2cc(Cl)c(-c3ccccc3)nn2)cc1,-3.5*,-11,-6,4,-1
COc1ccc(-c2nc3cc(NC(=O)Cc4ccc(OC)c(OC)c4)ccc3o2)cc1,-1.6,1,-56,-80,80*
O=C(Nc1ccc2c(c1)OCCO2)NC1CCCCC1,-1.4,-10,1,-89,89*
Cc1cccc(C(C)Nc2ccc([N+](=O)[O-])cn2)c1 (stereo unspecified),-1.2,-6,18,6,-8
Cc1[nH]n(-c2c(Cl)cc(Cl)cc2Cl)c(=O)c1C=Nc1ccc(S(=O)(=O)N2CCOCC2)cc1,-0.22,nt,nt,nt,nt
O=C(NCc1ccc2c(c1)OCO2)C1CCN(c2ccc(S(=O)(=O)N3CCCC3)cc2)CC1,1.4,-12,-14,-86,86*
Cc1ccc(NC(=O)Cn2c(/C=C/c3ccccc3)nc3ccccc32)cc1C,-3.8*,-2,8,-1,3
O=[N+]([O-])c1ccc(N2CCN(S(=O)(=O)c3ccc(Cl)cc3)CC2)cc1NCc1cccnc1,-2.8,-7,-10,0,1
CC(C)N1C(=O)CC(Nc2ccc(N3CCOCC3)cc2)C1=O (stereo unspecified),-0.2,1,18,1,-3
CN(C)c1ccc(/C=C2\SC(=S)N(Nc3ncc(C(F)(F)F)cc3Cl)C2=O)cc1,-3.4*,-75,-32,nt,nt
C=CCn1c(CNc2ccc(C)cc2)nnc1SCC(=O)N/N=C/c1ccc(O)cc1,0.78,-16,-17,6,-3
COc1nn(CC(=O)N2N=C(C(F)F)CC2(O)C(F)F)cc1[N+](=O)[O-] (stereo unspecified),-0.47,-11,11,5,-2
C=CCn1c(SCC(=O)OC)nc2sc3c(c2c1=O)CCN(C)C3,nt,-7,0,-4,4
COc1ccc(C(C)=O)c2c(O)cccc12,-0.83,-5,8,-8,7
COc1ccc(NC(=O)CSc2nc(N)c(C#N)cc2C#N)cc1,-0.59,62*,0,-2,4
Cn1c(Oc2ccccc2NCc2cc(Br)ccc2O)cc(=O)n(C)c1=O,-3.1*,3,-9,-5,4
CN(C)c1nc(N)nc(CSc2nnnn2-c2ccccc2)n1,-0.19,8,-10,-22,22
SMILES,PTK2B oligo ant,PLK1 kinase inh,PLK1 PBD inh,sEH activator,sEH inh
O=C(NCc1ccco1)C(c1ccccc1)N(CC1CCCO1)C(=O)Cn1nnc2ccccc21 (stereo unspecified),1.1,-22,-8,3,-2
CN(CCC#N)CC(=O)Nc1ccc(NC(=O)CN(C)CCC#N)cc1,1.8,-7,-12,-8,9
Cc1noc(/C=C/N(C)C)c1S(=O)(=O)N1CCN(c2ccccc2)CC1,nt,69*,10,nt,nt
O=c1cc(N2CCN(c3ccc(F)cc3)CC2)[nH]c(=O)n1Cc1ccc(F)cc1,nt,-7,13,-14,13
Cc1c(C(=O)OCC(=O)N2CC(=O)Nc3ccccc32)oc2ccc(Br)cc12,2,-10,-18,-10,8
O=C(NCc1ccc2c(c1)OCO2)C1CCN(Cc2cnn(-c3ccccc3)c2-n2cccc2)CC1,0.88,2,-5,-84,84*
COc1cccc(OCC(O)CN2CCC(C)CC2)c1 (stereo unspecified),-0.26,-5,14,-6,6
Cn1c(CSCc2ccc(F)cc2)nnc1SCC(=O)Nc1nccs1,2.1,52*,0,-1,4
COc1ccc(-n2cnc3cc(NS(=O)(=O)c4ccc(C)cc4)ccc32)cc1,-2.1,-8,5,11,-14
COc1cccc(N=Nc2c(N)[nH]n3c(=O)cc(-c4ccccc4)nc23)c1,-3.6*,-9,26,14,-14
COc1ccc(N(C(=O)c2ccc(F)cc2)C2=CC3CCC(C2)N3C)cc1 (stereo unspecified),-0.66,4,-16,-1,-3
CC(C)NS(=O)(=O)c1ccc(CCC(=O)Nc2ccc3c(c2)OCO3)cc1,-0.13,-13,8,14,-14
CCCCCC(=O)Nc1ccc2oc(-c3cncc(Br)c3)nc2c1,0.8,-18,3,-82,82*
COc1cc(-c2nc(-c3ccccc3)c(-c3cccs3)[nH]2)cc(OC)c1OC,-3*,-5,-2,0,0
O=[N+]([O-])c1ccc(N2CCN(S(=O)(=O)c3ccccc3)CC2)cc1NCc1cccnc1,-3.7*,-9,5,16,-17
O=C(Nc1cccc(-c2cnc3ccccc3n2)c1)c1cccc(NC(=O)c2ccco2)c1,-4.4*,-13,15,-8,10
CCOc1ccc(NC(=O)Cn2cc(C(=O)c3ccco3)c3ccccc32)cc1,-1.6,-12,18,-1,1
Cc1cccc(NC(=O)Cn2c(=O)oc3ccccc32)c1,-0.18,3,-16,0,-1
COc1cccc(-c2nc(-c3ccc4c(c3)-c3ccccc3S4(=O)=O)c(-c3ccccc3)[nH]2)c1OC,-0.62,-15,-6,4,-1
C=CCn1c(SCC(=O)Nc2ncc(Cc3cc(Cl)ccc3Cl)s2)nnc1-c1ccncc1,-0.63,-11,9,4,-6
COc1ccc(CC(=O)Nc2cccc(-c3nnc(-c4ccccc4)o3)c2)cc1OC,-3.6*,-9,14,-6,7
Cn1c(CSCc2ccccc2)nnc1SCC(=O)Nc1nccs1,0.48,56*,-2,3,-4
CCOC(=O)c1cnc2ccc(C)cc2c1Sc1ccccc1C(=O)OC,-4.3*,-9,-28,-4,5
O=c1cc(-c2ccccc2)[nH]c2[nH]n(-c3ccccc3)c(=O)c12,-3.8*,-1,0,-6,6
O=C(OCC(=O)N1CCCC1)c1cccs1,0.04,1,-15,3,-2
Cc1cc(C)c(C#N)c(SCC(=O)Nc2ccc3c(c2)OCO3)n1,0.08,-14,8,-61,61
COC1CCCCC1NS(=O)(=O)c1ccc(Cl)cc1 (stereo unspecified),nt,68*,-5,nt,nt
